PubChem BioAssay AID720506 (National Center for Advancing Translational Sciences (NCATS), 2013)
Out of some 2,300 compounds screened, about 95 (4%) were called active. Not shown: some 17% with an inconclusive outcome. The sample holds actives, similar compounds and a random draw of the others, so the mix is not that of the screen. Unmarked numbers belong to inactive results. The call rests on the fitted dose curve; in most records, active means well fitted activation curve with a large enough effect; inconclusive means small, poorly fitted or top-dose-only effect; inactive means flat fitted curve, though single readings scatter.

Each molecule was assayed against D(3) dopamine receptor (Homo sapiens) (UniProt P35462) (assay: qHTS of D3 Dopamine Receptor Agonist: D3 Dopamine Receptor B-arrestin Agonist Confirmatory Assay). Settings: DiscoveRx D3 beta-arrestin cells, luminescence, 90 min; series mostly up to 76.9 µM; activation: at the top concentration.
Source text: D3 DARs represent a very important target for the treatment of several neuropsychiatric disorders. Indeed, one of the most promising therapeutic applications for the D3 DAR is in the area of addiction and related disorders. […] These findings have been observed with a number of addictive substances including cocaine, amphetamine, nicotine, and alcohol. […] Increased D3 DAR activity can thus lead to neuroprotective and neurorestorative actions in the CNS. […] This assay is used to confirm the activity of the identified D3 dopamine receptor agonist. Activation is the desired outcome for this assay. NIH Molecular Libraries Probe Production Centers Network [MLPCN] NIH Chemical Genomics Center [NCGC] MLPCN Grant: NS064831 Assay Submitter (PI): David Sibley
Freshly passaged DiscoveRx D3 cells are plated in 1536 well white, solid bottom plates at a density of 1500 cells/well in 3microl of complete media. After an overnight incubation at 37 degrees C in 5% CO2, cells are loaded with 23nl of test compound from the compound library (as well as dopamine controls) using a 1536 pintool and incubated at 37 degrees C for 90 minutes. Two microliters of DiscoveRx reagent is then added to all cells, and they are incubated for an additional 30 - 60 minutes at room temperature. Following incubation, luminescence is measured on a ViewLux CCD-based luminometer reader using a 20 sec exposure time.
Further: nearly all actives have a fitted effect of over 70% in size.
Potency means the concentration at half of the fitted maximal effect.
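Wherever activation is given: 100% = dopamine control response.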

Chain of D(3) dopamine receptor (Homo sapiens) (P35462 whole entry, looked up): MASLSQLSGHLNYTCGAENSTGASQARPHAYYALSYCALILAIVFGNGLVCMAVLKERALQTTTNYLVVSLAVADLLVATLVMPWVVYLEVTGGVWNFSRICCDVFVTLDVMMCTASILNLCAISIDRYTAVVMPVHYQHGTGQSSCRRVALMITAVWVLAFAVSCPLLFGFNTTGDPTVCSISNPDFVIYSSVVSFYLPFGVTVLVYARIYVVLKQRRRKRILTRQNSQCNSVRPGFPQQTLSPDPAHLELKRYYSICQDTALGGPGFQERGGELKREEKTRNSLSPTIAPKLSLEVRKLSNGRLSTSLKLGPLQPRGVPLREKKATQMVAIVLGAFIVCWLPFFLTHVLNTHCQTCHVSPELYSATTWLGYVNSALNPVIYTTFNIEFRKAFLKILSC

Compound | activation | Potency
O=C(CC1NCCc2ccccc21)Nc1cccc(Cl)c1 (stereo unspecified) | -14.9% | 
Cc1cc(C)n2nc(C(=O)N3CCN(Cc4ccc5c(c4)OCO5)CC3)nc2n1 | 3% | 
CC(C)c1ccc2c(c1)c(SC(C)(C)C)c(CC(C)(C)C(=O)O)n2Cc1ccc(Cl)cc1 | 29% | 
O=C(CN1CCN(S(=O)(=O)c2cc(Cl)ccc2Cl)CC1)c1ccc(O)c(O)c1 |  | 35.5 µM (active)
O=C(CN1CCN(c2ccccn2)CC1)NC1CCCCC1 | 1.52% | 
CN(C)CCOC(=O)C(c1ccccc1)C1(O)CCCC1 (stereo unspecified) | -3.48% | 
Cc1cc(C(=O)NNC(=O)c2ccccc2O)c(C)o1 | -3.17% | 
OC(COc1cccc2ccccc12)CN1CCN(c2ccccn2)CC1 (stereo unspecified) |  | 8.91 µM (active)
O=C(c1c(Cl)cccc1Cl)N1CCN(c2cccc3[nH]ccc23)CC1 | 15% | 
O=C(Nc1cccnc1Cl)c1cc(-c2cccc(Cl)c2)on1 | -7.51% | 
O=C(c1ccccc1)c1ccc(OCC(O)CN2CCCC2)cc1 (stereo unspecified) | 1.27% | 
CCOC(=O)[C@H]1[C@H]2COc3ccc(C)cc3[C@@H]2N2C(=O)CN(Cc3ccc(F)cc3)C(=O)[C@@]12C | -4.45% | 
COc1cc(OC)c(-n2cc(-c3ccc(Cl)cc3)[nH]c2=O)cc1Cl | -14% | 
Nc1nonc1-n1nnc(C(=O)N/N=C/c2ccc(Cl)cc2)c1-c1ccc2c(c1)OCO2 | 0.0552% | 
CS/C(=C\C(=O)c1ccco1)Nc1ccccc1Cl | -7.46% | 
CC(CCc1ccc(O)cc1)NCc1ccc(Cl)cc1Cl (stereo unspecified) |  | 1.78 µM (active)

Compound | activation | Potency
CC(C)(C)C(=O)OCc1nc(-c2ccc(O)c(O)c2)cs1 |  | 11.2 µM (active)
Cc1ccccc1Nc1nc(N)nc(CN2CCN(c3ccccn3)CC2)n1 | -7.76% | 
CN1CCC(CN)(N2CCN(c3ccccc3)CC2)CC1 | 8.81% | 
Cc1cc(C)c(/C=C2\C(=O)Nc3ccccc32)[nH]1 | -20.8% | 
CNCC(O)c1ccc(O)c(O)c1 (stereo unspecified) | -1.74% | 
O=C(NC1CCCCC1)c1ccc2c(=O)n(CC3CCCO3)c(=O)[nH]c2c1 (stereo unspecified) | 5.22% | 
O=C1c2cccc3cccc(c23)N1CN1CCN(c2ccccn2)CC1 | 16.7% | 
COc1cccc(OC)c1OCCN1CCN(C(=O)c2ccco2)CC1 |  | 0.631 µM (active)
CC(C)CCN1CCN(Cc2cn[nH]c2C2CCCCC2)CC1CCO (stereo unspecified) | -8.42% | 
CS(=O)(=O)N1CCC(C(=O)N2CCN(c3ccccc3)CC2)CC1 | 11.2% | 
OCC[C@H]1C[C@H](O)[C@@H](O)[C@]2(Cc3ccccc3CO2)O1 | -5.36% | 
O=C(Nc1ccc(F)cc1F)N1CCCN(CCOc2ccccc2)CC1 | -3.15% | 
CNC(=O)NC(=O)C(C)N1CCN(C/C=C/c2ccccc2)CC1 (stereo unspecified) | 8.09% | 
O=c1oc(-c2ccccc2NS(=O)(=O)c2ccc(Cl)cc2)nc2ccccc12 | -0.248% | 
CCn1c(=O)cc(OCC(=O)NCCCN2CCN(c3cccc(Cl)c3)CC2)c2ccccc21 | -0.221% | 
